KKLEB cytotox – cytotoxicity in KKLEB CF airway cells, primary screen, cytotoxicity control for CF NF-kB inhibitor project, cell-based, uHTS, fluorescence assay plates; KKLEB CF airway cells viability, ATPlite luminescence, overnight; active compounds read low; cells stimulated with P. aeruginosa culture filtrate; activity change (cytotoxicity), % at 5 µM; 0.36% of 360,000 active;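 active means corrected activity change at or below -50% at 5 µM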
HIF-2a block – HIF-2a reporter inhibitors, primary screen, luminescence, 786-0 RCC cells; 786-0 RCC cells HIF-2a reporter, luciferase luminescence, overnight; inhibition, % at 18.8 µM; 0.72% of 360,000 active; AID 624352, 2012;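 active means inhibition of the luminescence signal of 40% or more relative to plate controls, in a single-dose primary screen at 18.75 µM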
Peg3 promoter – Peg3 promoter-driven luciferase inhibitors, primary screen, cell-based, HeLa, luciferase luminescence; HeLa PEG-Prom luciferase reporter, overnight; 1.7% of 360,000 active; inhibition, % at 20 µM;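 active means inhibition of at least 50% at 20 µM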
CHOP inhibitor – inhibitors of CHOP promoter induction, primary screen, cell-based, unfolded protein response, luciferase reporter; CHO-K1 CHOP-promoter luciferase, tunicamycin-induced, 15-18 h; inhibition, % at 10 µM; 3.8% of 220,000 active; AID 2732, 2010;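 active means compounds that reduced the stress-induced luciferase reporter signal by more than about 70% of percent inhibition, limit read from the data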
CF NFkB inh – inhibitors of PAF-induced NF-kB signaling, primary screen, cell-based, GFP fluorescence, uHTS. KKLEB NF-kB-GFP reporter, GFP fluorescence overnight. inhibition, % at 5 µM. 0.86% of 360,000 active. AID 588850, 2011;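 active means at least 50% inhibition at 5 µM, scaled per plate between neutral and stimulator controls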;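 further: PAF is a Pseudomonas aeruginosa culture filtrate used as stimulus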
TRPM1 prom inh – inhibitors of MITF-dependent TRPM1 promoter reporter, primary screen, cell-based, SK-MEL-5, single point, luciferase | SK-MEL-5 TRPM1 promoter luciferase, 24 h | inhibition, % at 12.5 µM | 0.83% of 330,000 active;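 active means mean inhibition across replicates of 60% or more, whatever share of single replicates reaches that level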
CHOP confirm – retest of CHOP induction inhibitors, confirmation, cell-based; shares compounds with CHOP inhibitor; CHO-CHOP promoter luciferase reporter, tunicamycin-induced, luminescence; inhibition, % at 10 µM; 45% of 2,100 active; AID 504437, 2011;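 active means mean of three repeat readings of reporter signal inhibition above a set limit, cut at about 70% in these data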
Large screens that a line does not name were inactive (follow-up assays come after a bar, where shown). A selection: hits, their analogues and other compounds. The true share with any hit is near 4.3%.

CCOc1cc(/C=N\NC(=O)Cc2ccccc2)ccc1OCC(=O)Nc1ccc(C)c(C)c1	CHOP inhibitor 97, TRPM1 prom inh 64 | CHOP confirm 127
Cc1cccnc1NC(=O)C1CCN(S(=O)(=O)c2c(C)noc2/C=C/c2ccco2)CC1	none
CC(C)CCn1c(=O)c(C(=O)N/N=C/c2cccc(F)c2)c(O)c2ccccc21	CHOP inhibitor 105.6 | CHOP confirm 90.1
C[C@H](CO)N1C[C@H](C)[C@@H](CN(C)Cc2ccc(C(=O)Nc3ccccc3N)cc2)Oc2c(NC(=O)C3CCCCC3)cccc2C1=O	none (no result: CHOP inhibitor)
N#Cc1cc([N+](=O)[O-])c(-n2nnc3ccccc32)c([N+](=O)[O-])c1	CHOP inhibitor 107 | CHOP confirm inactive
O=C(NCCc1ccccc1)C1CCC(CNc2nc(=S)[nH]c3ccccc23)CC1 (configuration not stated)	CHOP inhibitor 104 | CHOP confirm inactive
CC(=O)Oc1cccc(/C=c2\sc3nc(-c4ccco4)nn3c2=O)c1	CHOP inhibitor 107 | CHOP confirm inactive
NS(=O)(=O)c1ccc(CCNCc2ccccc2OCc2ccc(Cl)cc2)cc1	Peg3 promoter 86.8 (no result: CHOP inhibitor)
CC(C)C[C@H](NC(=O)OC(C)(C)C)C(=O)N/N=C/C1=Cc2ccccc2OC1C (some centres not stated)	CHOP inhibitor 103 | CHOP confirm 91
Cc1ccc(NC(=O)COC(=O)C2(C)CC2(Cl)Cl)cc1S(=O)(=O)N1CCOCC1 (configuration not stated)	none (no result: CHOP inhibitor)
CC(=O)c1c(C)n(-c2ccc(Br)cc2)c2ccc(O)cc12	none (no result: CHOP inhibitor)
N#CN1C2CCC1CC(O)(c1ccccc1)C2 (configuration not stated)	none (no result: CHOP inhibitor, TRPM1 prom inh)
O=C(Nc1ccccc1)c1cccc(-c2nnc(-c3ccccc3)o2)c1	none
Oc1ccc(-c2nnc(SCC3CCCCC3)o2)cc1	CHOP inhibitor 107 | CHOP confirm inactive
Nc1nc(SCc2ccc(Cl)cc2Cl)nc2nc3c(cc12)CCCC3	CHOP inhibitor 103 | CHOP confirm inactive
Cc1cccc(Oc2ccccc2NC(=O)c2cnccn2)c1	CHOP inhibitor 99 | CHOP confirm inactive
Cc1ccc(Nc2nc(N)c([N+](=O)[O-])c(N3CCC(C)CC3)n2)cc1C	CHOP inhibitor 101.3 | CHOP confirm 102.1
O=C(CSc1nc(-c2ccccc2)c(-c2ccccc2)[nH]1)Nc1ccc2c(c1)OCO2	CHOP inhibitor 102 | CHOP confirm inactive
COCCNC(=O)NC1(C(F)(F)F)Oc2ccc(Cl)cc2O1 (configuration not stated)	none
Cc1ccc2nc(NC(=O)CN(C)S(=O)(=O)c3ccc(Br)s3)sc2c1	CHOP inhibitor 102 | CHOP confirm inactive
CC(C)c1nnc(NC(=O)CCS(=O)(=O)c2nc(-c3cccs3)cc(C(F)(F)F)n2)s1	Peg3 promoter 107, CHOP inhibitor 108, CF NFkB inh 95 | CHOP confirm inactive
CC1=C(C(=O)N2CCOCC2)CC(CC(=O)NCCc2ccccn2)C(=O)N1CCCN1CCCC1=O (configuration not stated)	none (no result: KKLEB cytotox, Peg3 promoter, CHOP inhibitor, CF NFkB inh, TRPM1 prom inh)
CCOC(=O)N1CCN(S(=O)(=O)c2c(C)nc3scc(C)n3c2=O)CC1	none (no result: CHOP inhibitor)
O=S(=O)(Nc1ccc(N2CCCCC2)cc1)c1ccc(F)c(F)c1	CHOP inhibitor 100 | CHOP confirm inactive
Cc1nc(SCC(=O)NC(C)c2ccccc2)c2oc3ccccc3c2n1 (configuration not stated)	none
O=S(=O)(/N=S1/CC=CCN1S(=O)(=O)c1ccccc1)c1ccccc1 (configuration not stated)	CHOP inhibitor 104 | CHOP confirm inactive
CCOc1ccc(N2C(=O)/C(=C\c3ccc(O)c(OC)c3)S(=O)(=O)C2c2cccc([N+](=O)[O-])c2)cc1 (configuration not stated)	CHOP inhibitor 104 | CHOP confirm 80
CCn1c(=O)c(C(=O)CN2CCCc3ccccc32)c(N)n(Cc2ccccc2)c1=O	CHOP inhibitor 97 | CHOP confirm inactive
Oc1ccc2ccccc2c1CN1CCCCC1	none (no result: CHOP inhibitor)
